# Assays:
# Assay in all cases: DAPPL (digital affinity profiling via proximity ligation, sequencing); 10 mM Tris-HCl pH 7.5, 50 mM NaCl, 1 mM DTT, 4% glycerol, room temperature, 30 min; GST-TFs on glutathione beads, 16-mer random dsDNA library, 0.1% formaldehyde crosslink after washing; high values mean tight binding
# Settings in all cases: protein: recombinant; tags: N-terminal GST; dsDNA, one strand shown
# GABPA = molecular target: T1, GABPA (Homo sapiens, UniProt Q06546 1-454)
# T1 sequence: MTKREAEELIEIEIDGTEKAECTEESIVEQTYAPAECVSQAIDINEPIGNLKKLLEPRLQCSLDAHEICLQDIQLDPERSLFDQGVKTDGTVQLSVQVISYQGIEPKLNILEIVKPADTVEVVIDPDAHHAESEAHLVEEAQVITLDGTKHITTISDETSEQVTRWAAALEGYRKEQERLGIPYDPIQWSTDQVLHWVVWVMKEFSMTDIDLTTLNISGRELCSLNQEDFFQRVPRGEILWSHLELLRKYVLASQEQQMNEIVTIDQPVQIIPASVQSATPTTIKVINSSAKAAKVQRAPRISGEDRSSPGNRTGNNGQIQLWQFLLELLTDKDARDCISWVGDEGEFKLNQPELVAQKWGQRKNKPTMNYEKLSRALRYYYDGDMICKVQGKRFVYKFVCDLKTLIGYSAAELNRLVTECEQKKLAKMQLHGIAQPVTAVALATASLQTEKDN
# Outline: (§1)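 Human transcription factors were made in yeast as GST fusions, captured on glutathione beads and barcoded with DNA. With a tag-only sample included, the pool was incubated with 200 nmole of a random double-stranded 16-mer DNA library in Tris/NaCl/DTT/glycerol buffer at room temperature for 30 min, then crosslinked with 0.1% formaldehyde after washing, ligated by proximity, amplified and sequenced. For binding signal, each hexamer's read frequency for a factor is divided by its frequency for the tag-only sample.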
# ERG = molecular target: T2, ERG (Homo sapiens, UniProt P11308 1-479)
# T2 sequence: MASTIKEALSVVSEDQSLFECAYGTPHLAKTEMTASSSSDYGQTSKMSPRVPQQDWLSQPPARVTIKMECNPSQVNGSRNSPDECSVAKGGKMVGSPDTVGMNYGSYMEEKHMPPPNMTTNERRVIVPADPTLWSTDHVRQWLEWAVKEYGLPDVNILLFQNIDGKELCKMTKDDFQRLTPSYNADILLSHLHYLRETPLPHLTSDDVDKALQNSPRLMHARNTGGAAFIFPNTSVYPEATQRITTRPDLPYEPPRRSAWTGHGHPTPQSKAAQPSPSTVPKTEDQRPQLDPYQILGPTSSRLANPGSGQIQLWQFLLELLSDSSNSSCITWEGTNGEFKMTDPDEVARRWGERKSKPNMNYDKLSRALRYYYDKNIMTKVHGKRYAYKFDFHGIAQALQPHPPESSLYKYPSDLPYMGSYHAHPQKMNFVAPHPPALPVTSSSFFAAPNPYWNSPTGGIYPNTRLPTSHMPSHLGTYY
# Outline: as §1
# EHF = molecular target: T3, EHF (Homo sapiens, UniProt Q9NZC4 1-300)
# T3 sequence: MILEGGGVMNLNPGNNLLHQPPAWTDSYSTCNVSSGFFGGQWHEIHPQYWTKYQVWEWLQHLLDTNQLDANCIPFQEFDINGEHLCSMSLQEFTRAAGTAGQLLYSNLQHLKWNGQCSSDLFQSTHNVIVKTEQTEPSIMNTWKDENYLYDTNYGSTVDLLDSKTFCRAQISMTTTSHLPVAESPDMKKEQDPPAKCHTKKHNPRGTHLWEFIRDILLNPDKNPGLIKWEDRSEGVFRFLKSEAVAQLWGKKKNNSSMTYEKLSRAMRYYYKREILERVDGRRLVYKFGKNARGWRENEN
# Outline: as §1
# ELK3 = molecular target: T4, ELK3 (Homo sapiens, UniProt P41970 1-407)
# T4 sequence: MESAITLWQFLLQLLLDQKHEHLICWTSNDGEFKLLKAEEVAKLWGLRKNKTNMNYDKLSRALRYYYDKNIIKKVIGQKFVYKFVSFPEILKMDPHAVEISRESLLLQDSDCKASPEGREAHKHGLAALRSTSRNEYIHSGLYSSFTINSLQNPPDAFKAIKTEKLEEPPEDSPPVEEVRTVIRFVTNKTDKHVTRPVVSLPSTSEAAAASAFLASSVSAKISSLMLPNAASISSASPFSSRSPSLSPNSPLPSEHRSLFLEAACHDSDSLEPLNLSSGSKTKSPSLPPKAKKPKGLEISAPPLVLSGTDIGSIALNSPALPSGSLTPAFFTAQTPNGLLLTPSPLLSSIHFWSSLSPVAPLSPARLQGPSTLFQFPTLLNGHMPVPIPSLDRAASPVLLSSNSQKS
# Outline: as §1
# SPIC = molecular target: T5, SPIC (Homo sapiens, UniProt Q8N5J4 1-248)
# T5 sequence: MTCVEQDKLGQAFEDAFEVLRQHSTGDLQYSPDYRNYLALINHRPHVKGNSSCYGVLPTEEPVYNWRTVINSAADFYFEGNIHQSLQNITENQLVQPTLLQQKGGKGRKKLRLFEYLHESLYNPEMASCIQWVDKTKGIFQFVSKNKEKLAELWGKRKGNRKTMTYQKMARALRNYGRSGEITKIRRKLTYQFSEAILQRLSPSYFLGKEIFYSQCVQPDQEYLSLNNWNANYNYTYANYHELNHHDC
# Outline: as §1
# ETV2 = molecular target: T6, ETV2 (Homo sapiens, UniProt O00321 1-342)
# T6 sequence: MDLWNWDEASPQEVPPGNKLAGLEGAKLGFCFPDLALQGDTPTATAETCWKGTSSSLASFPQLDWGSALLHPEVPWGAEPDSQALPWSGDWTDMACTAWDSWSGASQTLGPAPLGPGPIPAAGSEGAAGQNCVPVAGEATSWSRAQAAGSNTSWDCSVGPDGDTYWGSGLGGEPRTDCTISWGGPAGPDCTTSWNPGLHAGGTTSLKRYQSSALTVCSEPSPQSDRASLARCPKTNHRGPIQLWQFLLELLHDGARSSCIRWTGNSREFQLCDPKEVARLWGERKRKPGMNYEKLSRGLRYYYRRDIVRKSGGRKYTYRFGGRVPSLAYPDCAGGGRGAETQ
# Outline: as §1
# ELF3 = molecular target: T7, ELF3 (Homo sapiens, UniProt P78545 1-371)
# T7 sequence: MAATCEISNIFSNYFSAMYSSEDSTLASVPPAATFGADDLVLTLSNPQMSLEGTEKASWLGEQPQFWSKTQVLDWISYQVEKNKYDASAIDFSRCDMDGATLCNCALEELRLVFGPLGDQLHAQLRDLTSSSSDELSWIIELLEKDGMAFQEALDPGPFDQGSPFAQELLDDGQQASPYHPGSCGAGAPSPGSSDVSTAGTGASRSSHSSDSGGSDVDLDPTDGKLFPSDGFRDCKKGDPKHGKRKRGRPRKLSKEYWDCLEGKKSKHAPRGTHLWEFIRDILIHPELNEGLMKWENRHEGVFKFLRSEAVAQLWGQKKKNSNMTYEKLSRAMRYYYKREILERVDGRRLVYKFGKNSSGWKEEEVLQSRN
# Outline: as §1
# ERF = molecular target: T8, ERF (Homo sapiens, UniProt P50548 1-548)
# T8 sequence: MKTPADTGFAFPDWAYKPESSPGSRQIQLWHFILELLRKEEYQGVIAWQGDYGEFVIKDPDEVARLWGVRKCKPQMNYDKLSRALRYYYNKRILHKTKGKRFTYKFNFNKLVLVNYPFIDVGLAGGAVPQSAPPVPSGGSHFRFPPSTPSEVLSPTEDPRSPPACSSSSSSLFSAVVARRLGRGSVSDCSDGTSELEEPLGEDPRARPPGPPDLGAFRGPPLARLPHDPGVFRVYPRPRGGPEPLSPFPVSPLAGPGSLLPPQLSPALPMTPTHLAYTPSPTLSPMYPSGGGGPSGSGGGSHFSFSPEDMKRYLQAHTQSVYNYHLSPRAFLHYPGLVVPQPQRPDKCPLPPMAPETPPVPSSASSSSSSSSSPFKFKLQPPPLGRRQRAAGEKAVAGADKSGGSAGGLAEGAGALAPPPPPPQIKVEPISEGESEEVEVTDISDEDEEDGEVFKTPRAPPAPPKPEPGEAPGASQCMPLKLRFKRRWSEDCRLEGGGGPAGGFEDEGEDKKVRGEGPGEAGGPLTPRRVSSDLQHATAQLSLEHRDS
# Outline: as §1
# ELF1 = ELF1 (Homo sapiens, UniProt P32519 1-619)
# Chain of ELF1 (P32519 whole entry): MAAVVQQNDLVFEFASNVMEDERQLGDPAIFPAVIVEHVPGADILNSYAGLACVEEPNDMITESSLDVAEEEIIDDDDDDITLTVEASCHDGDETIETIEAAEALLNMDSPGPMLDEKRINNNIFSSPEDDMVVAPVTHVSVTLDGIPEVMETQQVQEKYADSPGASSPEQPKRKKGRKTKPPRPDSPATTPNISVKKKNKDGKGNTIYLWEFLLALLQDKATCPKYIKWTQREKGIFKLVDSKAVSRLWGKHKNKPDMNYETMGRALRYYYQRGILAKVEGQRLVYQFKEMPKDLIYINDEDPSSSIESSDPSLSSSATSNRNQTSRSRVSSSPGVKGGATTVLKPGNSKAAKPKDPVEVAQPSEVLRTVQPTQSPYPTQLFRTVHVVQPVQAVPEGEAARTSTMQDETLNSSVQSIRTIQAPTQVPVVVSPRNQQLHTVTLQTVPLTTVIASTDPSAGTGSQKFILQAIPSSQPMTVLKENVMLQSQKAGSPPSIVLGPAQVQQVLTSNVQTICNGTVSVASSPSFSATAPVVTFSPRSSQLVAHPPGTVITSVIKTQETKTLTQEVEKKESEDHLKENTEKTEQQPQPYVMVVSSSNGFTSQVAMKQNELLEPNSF
# Outline: as §1
# SPIB = SPIB (Homo sapiens, UniProt Q01892 1-262)
# Chain of SPIB (Q01892 whole entry): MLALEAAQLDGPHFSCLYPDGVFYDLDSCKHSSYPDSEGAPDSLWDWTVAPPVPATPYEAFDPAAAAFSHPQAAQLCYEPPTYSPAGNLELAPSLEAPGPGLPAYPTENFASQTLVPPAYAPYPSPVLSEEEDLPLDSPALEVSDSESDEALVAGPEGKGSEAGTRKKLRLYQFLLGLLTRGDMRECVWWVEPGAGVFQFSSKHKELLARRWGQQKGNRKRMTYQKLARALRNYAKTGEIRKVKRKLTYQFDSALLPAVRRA
# Outline: as §1
# ELK4 = molecular target: T9, ELK4 (Homo sapiens, UniProt P28324-2 1-405)
# T9 sequence: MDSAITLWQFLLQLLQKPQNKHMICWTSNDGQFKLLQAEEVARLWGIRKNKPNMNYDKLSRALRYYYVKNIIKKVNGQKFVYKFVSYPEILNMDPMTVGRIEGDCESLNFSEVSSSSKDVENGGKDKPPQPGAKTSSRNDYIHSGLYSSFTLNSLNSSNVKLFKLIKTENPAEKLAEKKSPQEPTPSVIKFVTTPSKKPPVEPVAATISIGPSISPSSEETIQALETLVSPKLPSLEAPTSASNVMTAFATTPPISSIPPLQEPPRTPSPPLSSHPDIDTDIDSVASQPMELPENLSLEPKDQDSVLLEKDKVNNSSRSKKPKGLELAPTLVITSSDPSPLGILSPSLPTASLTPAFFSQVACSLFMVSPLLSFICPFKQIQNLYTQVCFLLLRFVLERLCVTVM
# Outline: as §1
# ETV1 = ETV1 (Homo sapiens, UniProt P50549 1-477)
# Chain of ETV1 (P50549 whole entry): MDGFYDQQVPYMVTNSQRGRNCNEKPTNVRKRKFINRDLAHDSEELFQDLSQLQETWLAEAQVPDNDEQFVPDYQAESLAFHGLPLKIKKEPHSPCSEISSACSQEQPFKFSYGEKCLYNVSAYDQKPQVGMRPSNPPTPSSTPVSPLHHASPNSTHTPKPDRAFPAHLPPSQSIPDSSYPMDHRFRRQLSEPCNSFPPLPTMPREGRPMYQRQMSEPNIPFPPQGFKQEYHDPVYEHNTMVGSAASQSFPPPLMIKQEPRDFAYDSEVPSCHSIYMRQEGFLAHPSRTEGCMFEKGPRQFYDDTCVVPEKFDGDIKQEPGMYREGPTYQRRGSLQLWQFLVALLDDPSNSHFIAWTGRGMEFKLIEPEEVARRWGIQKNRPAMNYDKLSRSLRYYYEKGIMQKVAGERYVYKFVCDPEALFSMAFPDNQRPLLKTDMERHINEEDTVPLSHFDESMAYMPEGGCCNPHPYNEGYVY
# Outline: as §1
# ETV3L = molecular target: T10, ETV3L (Homo sapiens, UniProt Q6ZN32 1-361)
# T10 sequence: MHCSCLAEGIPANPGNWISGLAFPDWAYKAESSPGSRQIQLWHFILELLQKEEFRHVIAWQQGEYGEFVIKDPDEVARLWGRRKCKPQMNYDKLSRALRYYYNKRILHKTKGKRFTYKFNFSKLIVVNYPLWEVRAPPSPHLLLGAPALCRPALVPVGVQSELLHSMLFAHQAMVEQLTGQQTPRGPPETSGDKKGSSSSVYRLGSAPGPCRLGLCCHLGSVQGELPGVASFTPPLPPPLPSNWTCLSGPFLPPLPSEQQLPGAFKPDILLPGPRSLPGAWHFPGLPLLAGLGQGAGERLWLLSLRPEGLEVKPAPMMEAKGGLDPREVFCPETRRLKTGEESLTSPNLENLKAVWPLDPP
# Outline: as §1
# SPDEF = molecular target: T11, SPDEF (Homo sapiens, UniProt O95238 1-335)
# T11 sequence: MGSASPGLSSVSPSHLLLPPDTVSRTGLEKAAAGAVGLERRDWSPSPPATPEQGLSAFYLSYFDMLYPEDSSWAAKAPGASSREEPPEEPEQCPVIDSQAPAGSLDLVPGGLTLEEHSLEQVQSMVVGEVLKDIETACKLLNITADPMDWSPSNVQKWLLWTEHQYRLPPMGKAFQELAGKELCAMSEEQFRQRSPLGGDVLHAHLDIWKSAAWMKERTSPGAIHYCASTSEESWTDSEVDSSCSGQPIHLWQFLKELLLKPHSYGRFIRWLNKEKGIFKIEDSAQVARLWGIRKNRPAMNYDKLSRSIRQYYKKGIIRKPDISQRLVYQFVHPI
# Outline: as §1
# ETV7 = molecular target: T12, ETV7 (Homo sapiens, UniProt Q9Y603 1-341)
# T12 sequence: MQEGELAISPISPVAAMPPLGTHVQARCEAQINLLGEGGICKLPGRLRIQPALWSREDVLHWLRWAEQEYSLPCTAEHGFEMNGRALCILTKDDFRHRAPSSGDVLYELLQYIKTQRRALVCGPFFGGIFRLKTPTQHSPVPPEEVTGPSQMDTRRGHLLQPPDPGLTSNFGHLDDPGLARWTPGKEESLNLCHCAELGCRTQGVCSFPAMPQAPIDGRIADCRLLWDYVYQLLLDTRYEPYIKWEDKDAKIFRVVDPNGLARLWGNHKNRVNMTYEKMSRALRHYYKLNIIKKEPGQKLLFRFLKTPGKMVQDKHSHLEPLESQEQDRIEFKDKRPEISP
# Outline: as §1
sequence,measurement,setting,value
ACGAGC,binding signal,GABPA,"1.01 fold enrichment (6-mer frequency, TF over GST control)"
same,binding signal,ERG,"1.01 fold enrichment (6-mer frequency, TF over GST control)"
same,binding signal,EHF,"1.02 fold enrichment (6-mer frequency, TF over GST control)"
same,binding signal,ELK3,"1.03 fold enrichment (6-mer frequency, TF over GST control)"
same,binding signal,SPIC,"1.06 fold enrichment (6-mer frequency, TF over GST control)"
same,binding signal,ETV2,"1.04 fold enrichment (6-mer frequency, TF over GST control)"
same,binding signal,ELF3,"1.01 fold enrichment (6-mer frequency, TF over GST control)"
AGCACG,binding signal,SPIC,"1.02 fold enrichment (6-mer frequency, TF over GST control)"
same,binding signal,ERF,"1.01 fold enrichment (6-mer frequency, TF over GST control)"
CCACGT,binding signal,GABPA,"1.09 fold enrichment (6-mer frequency, TF over GST control)"
same,binding signal,ELF1,"1.04 fold enrichment (6-mer frequency, TF over GST control)"
same,binding signal,SPIB,"1.03 fold enrichment (6-mer frequency, TF over GST control)"
same,binding signal,ELK3,"1.05 fold enrichment (6-mer frequency, TF over GST control)"
same,binding signal,SPIC,"1.09 fold enrichment (6-mer frequency, TF over GST control)"
same,binding signal,ELK4,"1.01 fold enrichment (6-mer frequency, TF over GST control)"
same,binding signal,ETV1,"1.01 fold enrichment (6-mer frequency, TF over GST control)"
same,binding signal,ERF,"1.07 fold enrichment (6-mer frequency, TF over GST control)"
same,binding signal,ETV3L,"1.04 fold enrichment (6-mer frequency, TF over GST control)"
same,binding signal,SPDEF,"1.02 fold enrichment (6-mer frequency, TF over GST control)"
same,binding signal,ETV7,"1.06 fold enrichment (6-mer frequency, TF over GST control)"

# Reference: article PMC7862700, “An all-to-all approach to the identification of sequence-specific readers for epigenetic DNA modifications on cytosine”
